Compounds with a hit are over-represented: about 19% of the library has one in this group of screens.
Pf growth 48h: P. falciparum growth inhibition at 48 hours (one generation) | Potency, µM (titrated, usually from 28.7 µM), for the others: at the highest dose activity change, negative = inhibition, actives largely listed as inhibitors | P. falciparum luciferase growth in erythrocytes, 48 h | 310,000 compounds, 5.9% hits; also: potency is read from the fitted curve at half-maximal effect; % is scaled to controls: 0 for no effect and ±100 for the full control effect
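In quantitative HTS format, infected erythrocytes bearing luciferase-reporter parasites were treated for a single generation at 37 C. Luminescence after adding detection reagent served as the growth measure.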
SARS PLP yeast: blocks SARS-CoV papain-like protease in a yeast assay; S. cerevisiae expressing SARS-CoV PLpro, growth rescue; Potency, µM (doses to about 32.9 µM), for inactives: top-dose activity, positive = growth rescue, usual class: activators; 330,000 compounds, 0.19% hits; AID 485353; calls by dose curve; also: potency is read from the fitted curve at half-maximal effect; 0% is about no effect; nearly all actives have a fitted effect of over 55% in size
AMA1 RON2 block: inhibitors of Plasmodium falciparum AMA1-RON2 interaction | AlphaScreen AMA1-biotinylated RON2 peptide binding | Potency, µM (titrated, usually from 58.2 µM), without a hit: top-dose activity change, negative = inhibition, most hits filed as inhibitors | 360,000 compounds, 0.2% hits | AID 720542;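 also: potency is read from the fitted curve at half-maximal effect; 0% = vehicle wells and -100% = peptide control; nearly all actives have a fitted effect of over 45% in size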
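AMA1 (3D7) with his tag at 25 nM final met compounds first, then biotinylated RON2 peptide at 25 nM; detection used donor plus acceptor beads, 10 µg/mL apiece, read by AlphaScreen after 30 min at room temperature.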
Shiga toxin inh: blocks Shiga toxin action in Vero cells; Vero cells, Shiga toxin protein synthesis inhibition reporter; inhibition, % at 38.7 µM; 290,000 compounds, 9.2% hits; AID 2315; in the data active = inhibition mostly above about 28%, no sharp cut-off; inactive = mostly below about 43%; also: 0% is about no effect
Cycloheximide cs: affects cycloheximide protein synthesis inhibition readout, counter-screen. cell reporter, cycloheximide protein synthesis inhibition counterscreen. max response, %. 300,000 compounds, 12% hits. AID 2314; in the data active = max response mostly above about 13%, no sharp cut-off; inactive = mostly below about 14%; also: read at 38.3 µM for the half of the compounds with a filed dose; 0% is about no effect
Pf growth 96h: P. falciparum growth inhibition at 96 hour, primary screen for plastid delayed-death inhibitors; P. falciparum luciferase reporter growth, 96 h; 320,000 compounds, 6.9% hits; Potency, µM (doses to about 28.7 µM), for inactives: top-dose activity change, negative = inhibition, hits mostly inhibitors; also: potency is read from the fitted curve at half-maximal effect; % is scaled to controls: 0 for no effect and ±100 for the full control effect
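96 h incubation, 37 C, 5% CO2, of luciferase-reporter P. falciparum-infected RBCs (2% hematocrit, 0.05% parasitemia final) with test compounds; endpoint luminescence.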
* = called active by the depositor; i = inactive; u = inconclusive; x = no result shown; [ ] = dose if it differs, or a comment. Unless noted, calls follow the shape of the dose curve; as a rule, active = well fitted curve in the direction sought with a large enough effect; inconclusive = small, poorly fitted or top-dose-only effect, or another doubt; inactive = no such curve, though single readings can be large; an effect the other way counts as inactive or inconclusive.

SMILES	Pf growth 48h	SARS PLP yeast	AMA1 RON2 block	Shiga toxin inh	Cycloheximide cs	Pf growth 96h
CCCCN(C(=O)CN(C)CC(=O)Nc1cccc(OC)c1)c1c(N)n(CCCC)c(=O)[nH]c1=O	x	-1%	22%	x	x	x
CCOc1ccc2nc(NC(=O)c3ccoc3C)sc2c1	-53%	-16%	14%	42	24*	-14%
COc1ccc2oc(=N)c(C(=O)Nc3ccc(Cl)cc3)cc2c1	-27%	u	8%	x	-4	u
CC(C)Sc1nc2ccc(N3C(=O)C4CCCCC4C3=O)cc2s1 (centres undefined)	13%	-9%	4%[2.32 µM]	24	24*	17%
O=S(=O)(c1ccc(F)cc1)N1CCN(c2nc(-c3cccc(Br)c3)nc3ccccc23)CC1	x	x	x	24	4	x
CC(C)C[C@@H](CO)N1CCN(Cc2cccc(C#N)c2)CCC1=O	38%	-6%	1%	-4	1	76%
Cc1ccc(C(=O)N[C@@H](C)CN2C3=NC[C@H](C(C)C)N3C[C@H]2Cc2ccc(O)cc2)cc1Br	u	16%	-11%	8	1	9.3µM*
CCOc1c(C(=O)CC)cc2c(C)cc(=O)oc2c1C	12µM*	4%	-9%	7	-3	u
O=C(Nc1nccs1)c1ccc(Cl)s1	x	22%	128%	67	20*	64%
Cc1cc(F)cc(-c2cc(C(=O)NCc3ccccn3)[nH]n2)c1	x	x	74%	x	x	x
Cc1ccc(NC(=O)C(c2ccc(Cl)cc2Cl)N2CCCC2)cc1 (centres undefined)	u	8%	4%	1	-1	27%
COc1ccc(N/N=C/c2c(O)n(-c3cccc(C)c3)c(=O)[nH]c2=O)cc1	19%	1%	63%	48	18*	11%
COc1cccc(C(=O)Nc2cc(C)on2)c1OC	186%	-3%	9%	76*	49*	68%
COC(=O)[C@H](C)NC(=O)Nc1ccccc1C(F)(F)F	21%	1%	-4%	-16	-5	2%
CCOC(=O)c1nn(-c2ccc3c(c2)CCN3C(C)=O)cc1O	110%	-5%	-1%	40	21	-7%
COc1cc(/C=C(\C#N)c2nc3ccccc3[nH]2)c([N+](=O)[O-])cc1OCc1ccccc1	2.6µM*	-7%	-23%	26	0	13%
O=c1c2ccccc2nnn1CSc1ccccc1	234%	-15%	6%	92*	45*	i
CN(CC(=O)N1CCN(c2ccccn2)CC1)S(=O)(=O)c1ccccc1	36%	10%	7%	50*	43*	1%
CCOC(=O)c1cnc2scnn2c1=O	x	9%	9%	-10	6	-1%
NNC(=O)c1sccc1OCc1ccc(Cl)cc1Cl	260%	-8%	35%	-17	9	u
COc1ccc(OC)c(S(=O)(=O)N2CCN(c3ncccn3)CC2)c1	6%	1%	3%	-5	9	12%
COCCNC(=S)N1CCCC(CO)C1 (centres undefined)	2%	0%	31%	21	-2	39%[5.75 µM]
CCOc1ccc2nc(NS(=O)(=O)c3cccs3)sc2c1	26%	6%	1%	x	-3	63%
COc1ccc(CCn2c(=N)c(C(=O)N3CCN(C)CC3)cc3c(=O)n4ccccc4nc32)cc1	x	4%	-12%	20	1	u
CCOC(=O)c1ccc(NC(=O)CN2CCN(C(=O)C3CCCO3)CC2)cc1 (centres undefined)	-2%	-4%	-7%	-4	-2	95%
SMILES	Pf growth 48h	SARS PLP yeast	AMA1 RON2 block	Shiga toxin inh	Cycloheximide cs	Pf growth 96h
O=C(NCC1COc2ccccc2O1)c1cc2ccccc2o1 (centres undefined)	u	-11%	6%	65*	31*	u
O=C(O)c1ccc(Nc2c3ccccc3nc3ccccc23)cc1	2.1µM*	-11%	-3%	5	13	8%
Cc1ccc2nc(-c3ccncc3)cc(C(=O)Nc3ccc(F)cc3C)c2c1	6.6µM*	-10%	10%	-5	-2	u
O=C(Nc1cc([N+](=O)[O-])ccc1F)C1CC1	-3%	1%	-4%	-7	-7	-28%
Nc1nc(Sc2c([N+](=O)[O-])cc(C(F)(F)F)cc2[N+](=O)[O-])n[nH]1	u	1%	-11%	48*	11	u
Cc1ccc(CC(=O)Nc2cccc(C)n2)cc1	153%	0%	6%	69*	33*	1%
N#Cc1c(-c2ccco2)cc(-c2ccccn2)nc1N	3%	-3%	18%	49	33*	x
Cc1ccc(C)c(C2(O)CC(C)N(C)CC2C)c1 (centres undefined)	-2%	1%	-5%	-8	-2	6.6µM*
COc1ccc(C2C=C(c3ccc(Br)cc3)Nc3nnnn32)c(OC)c1 (centres undefined)	x	x	x	66*	33*	x
O=C(O)c1ccc(Cl)c(S(=O)(=O)Nc2ccccc2C(=O)Nc2ccc(Cl)cc2)c1	35%	5%	-1%	56	1	27%
CCOC(=O)c1c(C)cc2c(CO)n[nH]c(=O)c2c1C	x	x	9%	x	x	x
O=C(Nc1nc2cc(Cl)ccc2s1)C1CCCN(S(=O)(=O)c2cccc3cccnc23)C1 (centres undefined)	x	4%	-8%	23	-3	12µM*
CC(Oc1cc2oc(=O)c3c(c2cc1Cl)CCC3)C(=O)NCCCn1ccnc1 (centres undefined)	7%	-1%	-2%	-12	-4	u
COc1cc(CNc2nccn3ccnc23)cc(OC)c1	x	x	36%	x	x	x
COc1ccc2nc(Cl)c(/C=N/Nc3ccccn3)cc2c1	81%	-2%	-2%	37	24	253%
S=C(Nc1cccc(Cl)c1)Nc1ccccc1Oc1ccccc1	21%	-5%	-10%	-7	-2	12µM*
COc1ccc(C(=O)Nc2nc3ccccc3c(=O)[nH]2)cc1	161%	2%	-10%	82*	44*	x
COc1ccc2[nH]c(=O)c(CN(Cc3cccs3)S(=O)(=O)c3cccc4nsnc34)cc2c1	7.4µM*	-1%	-3%	-4	1	-7%
Cc1ccc2nc(NC(=O)Cc3cccs3)sc2c1	x	8%	-2%	125*	50*	113%
COc1ccc(CNC(=O)Cn2cc(C)c(=O)[nH]c2=O)cc1	x	x	14%	x	x	x
COc1ccc(-c2noc(COc3ccc(C)c(C)c3)n2)cc1OC	8%	0%	6%	-3	10	5%
CC(C(=O)Nc1ccc(S(=O)(=O)N2CCOCC2)cc1)N1C(=O)C2CC=CCC2C1=O (centres undefined)	31%	0%	-5%	-8	-5	-11%
CCOC(=O)[C@]12CCCC=C1N(Cc1ccco1)C(=O)[C@H](CC(=O)N1CCCC1)C2	x	x	9%	x	x	x
CC(C)CC1Nc2ncnc(N3CCN(c4ccccc4)CC3)c2N(Cc2ccc(Br)cc2)C1=O (centres undefined)	2.9µM*	1%	-14%	x	x	5.9µM*
Cc1ccc(C)c(SCC(=O)NNC(=O)c2ccccc2)c1	-14%	0%	95%	-3	5	7%
O=C(CCCOc1ccccc1)N1CCc2ccccc2C1	66%	-3%	16%	85*	39*	11%
c1cc2c(cc1-c1cnc3n1CCC3)OCCO2	31%	-1%	-2%	87*	16	x
